Measurements published in PubChem BioAssay (NCI).
The panel holds about 79,000 compounds, 15% with a hit somewhere; the sample as a whole holds those more often. Calls of active or inactive are those of the source. Rule as the data show it: active = growth inhibition above about 70%; inactive = the rest.

How the values were obtained:
[1] = NCI Yeast Anticancer Drug Screen. Data for the rad50 strain (AID 155);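 also: 0% = growth of vehicle-only cultures of the same strain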; conditions: S. cerevisiae rad50 strain growth inhibition, active compounds read high
How it was run: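 Readout: growth inhibition relative to vehicle-treated cultures. Compound exposure was carried out in a genetically defined yeast strain deficient in DNA damage repair.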

[2] = NCI Yeast Anticancer Drug Screen. Data for the mec2-1 strain (AID 157); conditions: S. cerevisiae mec2-1 strain, active compounds read high
How it was run: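 Growth inhibition is read against vehicle-treated controls after compound exposure of the mec2-1 yeast strain, which is defective in DNA damage repair or cell cycle control.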

[3] = NCI Yeast Anticancer Drug Screen. Data for the sgs1 mgt1 strain (AID 161);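 also: 0% = growth of cultures given vehicle only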; conditions: S. cerevisiae sgs1 mgt1 strain, active compounds read high
How it was run: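 Growth of a repair-deficient yeast mutant was monitored after compound treatment and expressed as inhibition relative to vehicle-treated cultures.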

[4] = NCI Yeast Anticancer Drug Screen. Data for the cln2 rad14 strain (AID 165);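 also: 0% = growth equal to vehicle treated cultures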; conditions: S. cerevisiae cln2 rad14 strain, active compounds read high
How it was run: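 Growth inhibition, relative to vehicle-treated controls, is the read-out. The test organism is a yeast strain with defined genetic alterations, cln2 rad14.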

[5] = NCI Yeast Anticancer Drug Screen. Data for the bub3 strain (AID 167); conditions: S. cerevisiae bub3 mutant strain, active compounds read high
How it was run: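 Readout: yeast growth inhibition, expressed relative to vehicle-only wells. The test organism is a mutant strain from a panel with lesions in DNA repair or checkpoint genes.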

[6] = NCI Yeast Anticancer Drug Screen. Data for the mlh1 rad18 strain (AID 175); conditions: S. cerevisiae mlh1 rad18 strain growth inhibition, active compounds read high
How it was run: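 Cells of a genetically altered yeast strain, deficient in DNA damage repair, were treated with compound. Their growth was then compared with that of vehicle-treated cultures to give inhibition.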

[7] = at 5.0 µM (retest, dose inferred, filed as 0.5)
[8] = at 50.0 µM (retest, dose inferred, filed as 5.0)

Measured: growth inhibition

Cc1ccc(S(=O)(=O)Nc2ccc(C)cc2C)cc1
active: [1]; [8] 96% | [1]; at 50.0 µM 85.5% | [2]; [8] 96% | [3]; [8] 97% | [4]; [8] 83% | [5]; [8] 95% | [6]; [8] 95% | [6]; at 50.0 µM 75.2%
inactive: [1]; [7] -3% | [2]; [7] -6% | [2]; at 50.0 µM 54% | [3]; [7] -2% | [3]; at 50.0 µM 55.4% | [4]; [7] -3% | [4]; at 50.0 µM 32.8% | [5]; [7] -1% | [5]; at 50.0 µM 63.4% | [6]; [7] -2%

COc1ccc(/C=N/n2c(C)nc3c(sc(=S)n3-c3ccccc3)c2=O)cc1
inactive: [1]; [7] 3% | [1]; [8] -12% | [1]; at 50.0 µM 13.6% | [2]; [7] -3% | [2]; [8] -6% | [2]; at 50.0 µM 46.8% | [3]; [7] 3% | [3]; [8] 23% | [3]; at 50.0 µM 11.4% | [4]; [7] -15% | [4]; [8] 4% | [4]; at 50.0 µM 8.15% | [5]; [7] 12% | [5]; [8] 29% | [5]; at 50.0 µM 47.4% | [6]; [7] 22% | [6]; [8] -12% | [6]; at 50.0 µM 10.8%

CCCN(CCC)C(=O)c1nc(N)nc(-c2ccc(OC)cc2)c1-c1ccc(OC)cc1
inactive: [1]; [7] 9% | [1]; [8] 9% | [1]; at 50.0 µM -23.6% | [2]; [7] -1% | [2]; [8] -1% | [2]; at 50.0 µM -30.1% | [3]; [7] -6% | [3]; [8] -6% | [3]; at 50.0 µM 29.4% | [4]; [7] 0% | [4]; [8] 0% | [4]; at 50.0 µM 2.55% | [5]; [7] -10% | [5]; [8] -10% | [5]; at 50.0 µM -21.4% | [6]; [7] -9% | [6]; [8] -9% | [6]; at 50.0 µM -42%

NCCCN1c2ccccc2Sc2ccc(Cl)cc21
inactive: [1]; [7] -7% | [1]; at 50.0 µM -10.7% | [2]; [7] 12% | [2]; [8] 58% | [2]; at 50.0 µM -25.5% | [3]; [7] 10% | [3]; at 50.0 µM 13.4% | [4]; [7] 0% | [4]; [8] 20% | [4]; at 50.0 µM -25.7% | [5]; [7] -1% | [5]; [8] 37% | [6]; [7] 17% | [6]; at 50.0 µM 18.1%
active: [1]; [8] 75% | [3]; [8] 83% | [5]; at 50.0 µM 71.9% | [6]; [8] 98%

NC1=NC(c2ccccc2)CC(c2cc(Cl)cc(Br)c2O)=N1 (stereo not given)
inactive: [1]; [7] 0% | [1]; [8] 25% | [1]; at 50.0 µM 35.1% | [2]; [7] -3% | [2]; [8] 19% | [2]; at 50.0 µM 13.4% | [3]; [7] -1% | [3]; [8] 42% | [3]; at 50.0 µM 10.7% | [4]; [7] 0% | [4]; [8] 22% | [4]; at 50.0 µM 16.2% | [5]; [7] -1% | [5]; [8] 34% | [5]; at 50.0 µM -0.8% | [6]; [7] -3% | [6]; [8] 46% | [6]; at 50.0 µM 28.9%

CCCCCCCCCCCCCCCC[N+](C)(C)CCl
active: [1]; [7] 99% | [1]; [8] 100% | [1]; at 50.0 µM 85.6% | [2]; [7] 99% | [2]; [8] 100% | [2]; at 50.0 µM 89.7% | [3]; [7] 99% | [3]; [8] 100% | [3]; at 50.0 µM 82.2% | [4]; [7] 99% | [4]; [8] 99% | [4]; at 50.0 µM 89% | [5]; [7] 99% | [5]; [8] 100% | [5]; at 50.0 µM 87.3% | [6]; [7] 99% | [6]; [8] 100% | [6]; at 50.0 µM 80.1%

O=C(O)/C=C/c1c2ccccc2cc2ccccc12
inactive: [1]; [7] 41% | [2]; [7] 16% | [3]; [7] 27% | [4]; [7] 9% | [6]; [7] 47%
active: [1]; [8] 96% | [1]; at 50.0 µM 97.1% | [2]; [8] 98% | [2]; at 50.0 µM 96.5% | [3]; [8] 97% | [3]; at 50.0 µM 94.7% | [4]; [8] 96% | [4]; at 50.0 µM 96.9% | [5]; [7] 71% | [5]; [8] 96% | [5]; at 50.0 µM 97.3% | [6]; [8] 97% | [6]; at 50.0 µM 97.5%

Cc1ccc(NC(=O)CCC(=O)CC(=O)C(C)(C)C)cc1C
inactive: [1]; [7] 16% | [1]; [8] 7% | [1]; at 50.0 µM 1.1% | [2]; [7] 2% | [2]; [8] -2% | [2]; at 50.0 µM -14.3% | [3]; [7] 13% | [3]; [8] 3% | [3]; at 50.0 µM -13.8% | [4]; [7] -5% | [4]; [8] 4% | [4]; at 50.0 µM 34.8% | [5]; [7] -6% | [5]; [8] 3% | [5]; at 50.0 µM -7.9% | [6]; [7] -2% | [6]; [8] -4% | [6]; at 50.0 µM -15.7%

C/C(=N\NC(=S)N1CCCCCC1)c1cccc2cccnc12
active: [1]; at 50.0 µM 94.2% | [2]; at 50.0 µM 83.9% | [3]; at 50.0 µM 97.6% | [4]; at 50.0 µM 94.4% | [5]; at 50.0 µM 87.5% | [6]; at 50.0 µM 86.2%
inactive: [1]; [7] -3% | [1]; [8] 14% | [2]; [7] -5% | [2]; [8] 44% | [3]; [7] 7% | [3]; [8] 30% | [4]; [7] -19% | [4]; [8] 2% | [5]; [7] -4% | [5]; [8] 26% | [6]; [7] -9% | [6]; [8] 22%

CC1OC(c2ccc3c(c2)OCO3)OC1C (stereo not given)
active: [4]; at 50.0 µM 70.7%
inactive: [1]; [7] 1% | [1]; [8] 0% | [1]; at 50.0 µM -21.6% | [2]; [7] -4% | [2]; [8] -7% | [2]; at 50.0 µM 20.1% | [3]; [7] -4% | [3]; [8] -5% | [3]; at 50.0 µM 24.6% | [4]; [7] 0% | [4]; [8] -2% | [5]; [7] -8% | [5]; [8] -23% | [5]; at 50.0 µM 25% | [6]; [7] 2% | [6]; [8] 0% | [6]; at 50.0 µM 64.7%
